Assay results from PubChem BioAssay AID651823 (Broad Institute, 2012).
Some of the results follow. Values without a mark were called inactive. Activity calls are given as the source filed them. Cut-off read from the data, not from the text of the source: active = max delta Tm above about 0.48 degrees C; inactive = the rest.

Target: Kelch-like ECH-associated protein 1 (Homo sapiens) (UniProt Q14145)
Experiment: Tm shift of Keap1 Kelch upon compound binding – biophysical, thermal shift, RT-PCR instrument, cherry-pick, dose response (AID 651823)
Conditions: active compounds read high; at 50 µM unless noted

Kelch-like ECH-associated protein 1 (Homo sapiens), sequence (Q14145 whole entry, looked up): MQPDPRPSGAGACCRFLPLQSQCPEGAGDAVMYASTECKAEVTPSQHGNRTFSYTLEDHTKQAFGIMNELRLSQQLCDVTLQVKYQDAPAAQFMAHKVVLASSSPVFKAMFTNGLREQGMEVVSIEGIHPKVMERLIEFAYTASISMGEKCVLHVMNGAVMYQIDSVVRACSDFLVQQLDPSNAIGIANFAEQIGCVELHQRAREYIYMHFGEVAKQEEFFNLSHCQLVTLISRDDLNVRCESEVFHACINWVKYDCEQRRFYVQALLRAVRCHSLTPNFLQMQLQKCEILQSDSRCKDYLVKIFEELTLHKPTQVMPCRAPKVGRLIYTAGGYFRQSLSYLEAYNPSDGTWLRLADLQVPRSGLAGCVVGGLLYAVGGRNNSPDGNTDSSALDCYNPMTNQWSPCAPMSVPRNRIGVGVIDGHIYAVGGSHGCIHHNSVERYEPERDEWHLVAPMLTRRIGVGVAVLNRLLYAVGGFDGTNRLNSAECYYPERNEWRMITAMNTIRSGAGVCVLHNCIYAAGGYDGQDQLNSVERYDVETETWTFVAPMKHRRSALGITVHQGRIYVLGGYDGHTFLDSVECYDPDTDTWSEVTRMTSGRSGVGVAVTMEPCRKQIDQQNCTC

| Compound | max delta Tm |
| --- | --- |
| Nc1ccc2nc3c(=O)[nH]c(=S)[nH]c3nc2c1 | 0.14 °C |
| CN(CCOc1ccc(CC2SC(=O)NC2=O)cc1)c1ccccn1 (stereo not drawn) | -0.09 °C [at 0.8 µM] |
| O=C(NCCOCc1ccc(Cl)cc1)c1ncn[nH]1 | -0.19 °C |
| Cc1cccc(NS(=O)(=O)c2ccc(C)c(C(=O)NCC(c3ccccc3)N(C)C)c2)c1 (stereo not drawn) | -0.11 °C [at 0.8 µM] |
| COc1cc(OC)c(S(=O)(=O)Nc2ccccc2C(=O)O)cc1S(=O)(=O)Nc1ccccc1C(=O)O | 0.77 °C (active) |
| COC(=O)C[n+]1cccc2ccccc21 | -0.13 °C |
| CCCC1OC23CCCCC2C(C#N)(C#N)C1(C#N)C(=N)O3 (stereo not drawn) | -0.1 °C [at 0.38 µM] |
| CC1(C)CC(=O)C(N=Nc2c(F)cccc2F)=C(O)C1 | -0.12 °C [at 6 µM] |
| CCN1/C(=C\c2ccc3ccccc3[n+]2CC)Sc2cc(C)ccc21 | -0.01 °C [at 26 µM] |
| CCCN(CCC)C(=O)C1c2ccccc2Oc2ccccc21 | -0.08 °C [at 0.38 µM] |
| O=C(Nc1ccccn1)C1CCN(S(=O)(=O)c2ccc3c(c2)OCCO3)CC1 | -0.17 °C [at 0.38 µM] |
| CN1C(=O)c2cccc3c(N)ccc(c23)C1=O | 0 °C [at 26 µM] |
| COc1ccc(Nc2nc(-c3cccnc3)nc3ccccc23)cn1 | -0.21 °C [at 1.6 µM] |
| CCCC(=O)Nc1ccc(C(=O)NCCCn2ccnc2)cc1 | -0.11 °C |
| O=C(CCc1ccccc1)NNc1ccc(F)cc1 | -0.17 °C [at 0.8 µM] |
| O=C(O)CC(Cn1cnnn1)c1ccccc1 (stereo not drawn) | -0.14 °C [at 3 µM] |
| COc1ccc(C2c3ccc(O)cc3Oc3ncn(CCCO)c(=N)c32)cc1OC (stereo not drawn) | -0.15 °C [at 6 µM] |
| O=C1CC(Cc2ccc(Cl)cc2)C(=O)N1c1cc(Cl)ccn1 (stereo not drawn) | -0.06 °C [at 0.38 µM] |
